Test results reported in paper PMC11006913.
Numbering of substitutions follows the chain as printed.

How the values were obtained:
Test in all cases: PBM; 200 nM protein, PBS
Conditions in all cases: dsDNA, one strand shown
SIX6 [1] = target: T1, SIX6 (Homo sapiens, UniProt O95475 114-200, L167I)
T1 sequence: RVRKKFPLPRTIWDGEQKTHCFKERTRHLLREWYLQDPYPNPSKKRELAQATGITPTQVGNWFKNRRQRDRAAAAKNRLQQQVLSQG

SIX6 [2] = target: T2, SIX6 (Homo sapiens, UniProt O95475 114-200, L143V)
T2 sequence: T1 sequence with L30V, I54L

SIX6 [3] = target: T3, SIX6 (Homo sapiens, UniProt O95475 114-200, H141N)
T3 sequence: T1 sequence with H28N, I54L

SIX6 [4] = target: T4, SIX6 (Homo sapiens, UniProt O95475 114-200, T165P)
T4 sequence: T1 sequence with T52P, I54L

SIX6 [5] = target: T5, SIX6 (Homo sapiens, UniProt O95475 114-200, L167M)
T5 sequence: T1 sequence with I54M

SIX6 [6] = target: T6, SIX6 (Homo sapiens, UniProt O95475 114-200, L143M)
T6 sequence: T1 sequence with L30M, I54L

SIX6 [7] = target: T7, SIX6 (Homo sapiens, UniProt O95475 114-200, L143I)
T7 sequence: T1 sequence with L30I, I54L

SIX6 [8] = target: T8, SIX6 (Homo sapiens, UniProt O95475 114-200, T165G)
T8 sequence: T1 sequence with T52G, I54L

SIX6 [9] = target: T9, SIX6 (Homo sapiens, UniProt O95475 114-200, T139Q)
T9 sequence: T1 sequence with T26Q, I54L

SIX6 [10] = target: T10, SIX6 (Homo sapiens, UniProt O95475 114-200, T165A)
T10 sequence: T1 sequence with T52A, I54L

SIX6 [11] = target: T11, SIX6 (Homo sapiens, UniProt O95475 114-200, L167V)
T11 sequence: T1 sequence with I54V

SIX6 [12] = target: T12, SIX6 (Homo sapiens, UniProt O95475 114-200)
T12 sequence: T1 sequence with I54L

SIX6 [13] = target: T13, SIX6 (Homo sapiens, UniProt O95475 114-200, T165I)
T13 sequence: T1 sequence with T52I, I54L

NKX3-2 [14] = target: NKX3-2 (Homo sapiens, UniProt P78367 192-278, P234S)
Sequence of NKX3-2 (Homo sapiens, UniProt P78367 192-278, P234S) (P78367 192-278 P234S): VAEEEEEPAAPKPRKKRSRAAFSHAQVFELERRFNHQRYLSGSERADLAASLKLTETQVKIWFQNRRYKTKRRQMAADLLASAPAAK

NKX3-2 [15] = target: NKX3-2 (Homo sapiens, UniProt P78367 192-278)
Sequence of NKX3-2 (Homo sapiens, UniProt P78367 192-278) (P78367 192-278): as the sequence (P78367 192-278 P234S) above, with S43P counted along it

Row | Sequence | binding signal (SIX6 [1]) | binding signal (SIX6 [2]) | binding signal (SIX6 [3]) | binding signal (SIX6 [4]) | binding signal (SIX6 [5]) | binding signal (SIX6 [6]) | binding signal (SIX6 [7]) | binding signal (SIX6 [8]) | binding signal (SIX6 [9]) | binding signal (SIX6 [10]) | binding signal (SIX6 [11]) | binding signal (SIX6 [12]) | binding signal (SIX6 [13]) | binding signal (NKX3-2 [14]) | binding signal (NKX3-2 [15])
1 | GGATATCA | 11.4 upbm affinity estimate (log intensity, higher = more binding, comparable within an allelic series) | 10.4 upbm affinity estimate (log intensity, higher = more binding, comparable within an allelic series) | 11.4 upbm affinity estimate (log intensity, higher = more binding, comparable within an allelic series) | 9.53 upbm affinity estimate (log intensity, higher = more binding, comparable within an allelic series) | 10.9 upbm affinity estimate (log intensity, higher = more binding, comparable within an allelic series) | 11.1 upbm affinity estimate (log intensity, higher = more binding, comparable within an allelic series) | 10.4 upbm affinity estimate (log intensity, higher = more binding, comparable within an allelic series) | 11.3 upbm affinity estimate (log intensity, higher = more binding, comparable within an allelic series) | 11.2 upbm affinity estimate (log intensity, higher = more binding, comparable within an allelic series) | 11.3 upbm affinity estimate (log intensity, higher = more binding, comparable within an allelic series) | 11.2 upbm affinity estimate (log intensity, higher = more binding, comparable within an allelic series) | 11.2 upbm affinity estimate (log intensity, higher = more binding, comparable within an allelic series) | 11.2 upbm affinity estimate (log intensity, higher = more binding, comparable within an allelic series) | – | –
2 | AAGGCCGC | 8.93 upbm affinity estimate (log intensity, higher = more binding, comparable within an allelic series) | 8.99 upbm affinity estimate (log intensity, higher = more binding, comparable within an allelic series) | 8.93 upbm affinity estimate (log intensity, higher = more binding, comparable within an allelic series) | 8.98 upbm affinity estimate (log intensity, higher = more binding, comparable within an allelic series) | 8.92 upbm affinity estimate (log intensity, higher = more binding, comparable within an allelic series) | 8.92 upbm affinity estimate (log intensity, higher = more binding, comparable within an allelic series) | 8.97 upbm affinity estimate (log intensity, higher = more binding, comparable within an allelic series) | 8.93 upbm affinity estimate (log intensity, higher = more binding, comparable within an allelic series) | 8.96 upbm affinity estimate (log intensity, higher = more binding, comparable within an allelic series) | 8.9 upbm affinity estimate (log intensity, higher = more binding, comparable within an allelic series) | 8.89 upbm affinity estimate (log intensity, higher = more binding, comparable within an allelic series) | 8.92 upbm affinity estimate (log intensity, higher = more binding, comparable within an allelic series) | 8.95 upbm affinity estimate (log intensity, higher = more binding, comparable within an allelic series) | 10.5 upbm affinity estimate (log intensity, higher = more binding, comparable within an allelic series) | 10.6 upbm affinity estimate (log intensity, higher = more binding, comparable within an allelic series)
3 | ACGATAGT | 10.4 upbm affinity estimate (log intensity, higher = more binding, comparable within an allelic series) | 10 upbm affinity estimate (log intensity, higher = more binding, comparable within an allelic series) | 10.4 upbm affinity estimate (log intensity, higher = more binding, comparable within an allelic series) | 9.75 upbm affinity estimate (log intensity, higher = more binding, comparable within an allelic series) | – | – | 10 upbm affinity estimate (log intensity, higher = more binding, comparable within an allelic series) | 10.5 upbm affinity estimate (log intensity, higher = more binding, comparable within an allelic series) | 10.6 upbm affinity estimate (log intensity, higher = more binding, comparable within an allelic series) | 10.4 upbm affinity estimate (log intensity, higher = more binding, comparable within an allelic series) | 10.3 upbm affinity estimate (log intensity, higher = more binding, comparable within an allelic series) | 10.4 upbm affinity estimate (log intensity, higher = more binding, comparable within an allelic series) | 10.3 upbm affinity estimate (log intensity, higher = more binding, comparable within an allelic series) | – | –
4 | AGGGTATC | 11.2 upbm affinity estimate (log intensity, higher = more binding, comparable within an allelic series) | 10.2 upbm affinity estimate (log intensity, higher = more binding, comparable within an allelic series) | 11.2 upbm affinity estimate (log intensity, higher = more binding, comparable within an allelic series) | 9.36 upbm affinity estimate (log intensity, higher = more binding, comparable within an allelic series) | 10.7 upbm affinity estimate (log intensity, higher = more binding, comparable within an allelic series) | 11 upbm affinity estimate (log intensity, higher = more binding, comparable within an allelic series) | 10.4 upbm affinity estimate (log intensity, higher = more binding, comparable within an allelic series) | 11.4 upbm affinity estimate (log intensity, higher = more binding, comparable within an allelic series) | 11.4 upbm affinity estimate (log intensity, higher = more binding, comparable within an allelic series) | 11.1 upbm affinity estimate (log intensity, higher = more binding, comparable within an allelic series) | 10.9 upbm affinity estimate (log intensity, higher = more binding, comparable within an allelic series) | 11.1 upbm affinity estimate (log intensity, higher = more binding, comparable within an allelic series) | 11 upbm affinity estimate (log intensity, higher = more binding, comparable within an allelic series) | – | –
5 | CAGCTGGC | 8.7 upbm affinity estimate (log intensity, higher = more binding, comparable within an allelic series) | 8.78 upbm affinity estimate (log intensity, higher = more binding, comparable within an allelic series) | 8.72 upbm affinity estimate (log intensity, higher = more binding, comparable within an allelic series) | 8.91 upbm affinity estimate (log intensity, higher = more binding, comparable within an allelic series) | 8.72 upbm affinity estimate (log intensity, higher = more binding, comparable within an allelic series) | 8.61 upbm affinity estimate (log intensity, higher = more binding, comparable within an allelic series) | 8.88 upbm affinity estimate (log intensity, higher = more binding, comparable within an allelic series) | 8.8 upbm affinity estimate (log intensity, higher = more binding, comparable within an allelic series) | 8.91 upbm affinity estimate (log intensity, higher = more binding, comparable within an allelic series) | 8.79 upbm affinity estimate (log intensity, higher = more binding, comparable within an allelic series) | 8.84 upbm affinity estimate (log intensity, higher = more binding, comparable within an allelic series) | 8.73 upbm affinity estimate (log intensity, higher = more binding, comparable within an allelic series) | 8.69 upbm affinity estimate (log intensity, higher = more binding, comparable within an allelic series) | – | –
6 | GATACCTA | 11.1 upbm affinity estimate (log intensity, higher = more binding, comparable within an allelic series) | 10.3 upbm affinity estimate (log intensity, higher = more binding, comparable within an allelic series) | 11.1 upbm affinity estimate (log intensity, higher = more binding, comparable within an allelic series) | 9.79 upbm affinity estimate (log intensity, higher = more binding, comparable within an allelic series) | 10.6 upbm affinity estimate (log intensity, higher = more binding, comparable within an allelic series) | 11.1 upbm affinity estimate (log intensity, higher = more binding, comparable within an allelic series) | 10.4 upbm affinity estimate (log intensity, higher = more binding, comparable within an allelic series) | 11.2 upbm affinity estimate (log intensity, higher = more binding, comparable within an allelic series) | 11.2 upbm affinity estimate (log intensity, higher = more binding, comparable within an allelic series) | 11.1 upbm affinity estimate (log intensity, higher = more binding, comparable within an allelic series) | 10.9 upbm affinity estimate (log intensity, higher = more binding, comparable within an allelic series) | 11 upbm affinity estimate (log intensity, higher = more binding, comparable within an allelic series) | 10.9 upbm affinity estimate (log intensity, higher = more binding, comparable within an allelic series) | – | –
